Laboratory results reported in the supplement of paper PMC10849652.
The full data set covers some 8,800 targets. This sample favours those with a hit. About 0.5% of all pairs of compound and target were hits.

The targets below were run with C1=CC2=C(C=CC(=C2)/C=C\3/C(=O)NC(=NCC4=CC=CS4)S3)N=C1 (assay: log2 fold change, soluble protein after heating vs DMSO (PISA); higher = thermal stabilisation; K562 lysate, 10 uM; active = over 0.2 and 3.5 SD of the protein, either way, in both replicates (recomputed)).
Outline: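 Pellets of K562 cells were dounce-homogenised in PBS pH 7.4 with 1 mM MgCl2, and the crude extract was held at 1 mg/mL protein for a 30 min treatment with 10 μM compound. Aliquots were heated for 3 min over 48°C-58°C and pooled before NP-40 was added to 0.5% at 4°C. The supernatant from 21,000xg for 90 min was quantified by TMTpro 16plex LC-MS/MS with channel sums equalised. Values are reported from duplicates as log-two fold change in thermal stability relative to solvent controls.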

Chain of UniProt Q8WWV3 (Q8WWV3 whole entry, looked up): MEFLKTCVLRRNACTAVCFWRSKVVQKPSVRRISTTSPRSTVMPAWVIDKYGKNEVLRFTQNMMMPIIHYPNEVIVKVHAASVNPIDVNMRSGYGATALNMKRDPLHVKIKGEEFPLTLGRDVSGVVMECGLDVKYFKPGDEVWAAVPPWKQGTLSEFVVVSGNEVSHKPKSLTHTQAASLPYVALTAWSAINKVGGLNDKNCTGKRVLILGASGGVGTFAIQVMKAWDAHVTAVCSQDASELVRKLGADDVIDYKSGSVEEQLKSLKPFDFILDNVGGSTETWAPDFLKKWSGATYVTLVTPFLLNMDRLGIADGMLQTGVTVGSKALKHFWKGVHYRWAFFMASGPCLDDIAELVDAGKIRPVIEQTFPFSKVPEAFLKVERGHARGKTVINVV
Chain of UniProt Q96EE3 (Q96EE3 whole entry, looked up): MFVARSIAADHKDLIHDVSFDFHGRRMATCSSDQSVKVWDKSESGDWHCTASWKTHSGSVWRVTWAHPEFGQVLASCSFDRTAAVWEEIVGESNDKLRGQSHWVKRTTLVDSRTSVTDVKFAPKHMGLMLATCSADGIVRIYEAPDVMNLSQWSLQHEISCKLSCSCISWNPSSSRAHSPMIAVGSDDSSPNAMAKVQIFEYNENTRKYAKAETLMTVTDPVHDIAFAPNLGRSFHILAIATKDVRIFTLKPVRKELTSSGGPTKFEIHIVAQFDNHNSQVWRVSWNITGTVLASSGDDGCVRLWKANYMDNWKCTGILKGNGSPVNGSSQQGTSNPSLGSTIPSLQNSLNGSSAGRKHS
Chain of UniProt Q15418 (Q15418 whole entry, looked up): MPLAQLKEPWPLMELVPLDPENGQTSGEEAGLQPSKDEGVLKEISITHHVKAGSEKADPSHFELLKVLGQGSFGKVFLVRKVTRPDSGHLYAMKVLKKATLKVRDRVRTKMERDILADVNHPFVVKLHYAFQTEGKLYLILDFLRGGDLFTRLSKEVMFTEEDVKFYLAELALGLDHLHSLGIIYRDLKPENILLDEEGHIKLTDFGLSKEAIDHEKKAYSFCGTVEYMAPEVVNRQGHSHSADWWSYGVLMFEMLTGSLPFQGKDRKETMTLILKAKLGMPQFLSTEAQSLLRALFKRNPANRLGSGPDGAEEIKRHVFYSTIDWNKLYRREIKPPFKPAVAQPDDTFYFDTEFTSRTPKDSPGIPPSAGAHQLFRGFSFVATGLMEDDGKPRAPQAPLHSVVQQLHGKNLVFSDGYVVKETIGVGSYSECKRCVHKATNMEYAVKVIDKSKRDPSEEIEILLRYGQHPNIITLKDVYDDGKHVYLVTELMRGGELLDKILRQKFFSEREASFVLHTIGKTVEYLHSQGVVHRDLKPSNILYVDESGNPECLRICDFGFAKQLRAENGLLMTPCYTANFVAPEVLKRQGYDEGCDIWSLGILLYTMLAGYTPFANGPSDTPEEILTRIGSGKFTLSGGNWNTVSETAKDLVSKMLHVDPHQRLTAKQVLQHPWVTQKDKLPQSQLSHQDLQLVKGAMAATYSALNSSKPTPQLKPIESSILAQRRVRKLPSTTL
Chain of UniProt Q15287 (Q15287 whole entry, looked up): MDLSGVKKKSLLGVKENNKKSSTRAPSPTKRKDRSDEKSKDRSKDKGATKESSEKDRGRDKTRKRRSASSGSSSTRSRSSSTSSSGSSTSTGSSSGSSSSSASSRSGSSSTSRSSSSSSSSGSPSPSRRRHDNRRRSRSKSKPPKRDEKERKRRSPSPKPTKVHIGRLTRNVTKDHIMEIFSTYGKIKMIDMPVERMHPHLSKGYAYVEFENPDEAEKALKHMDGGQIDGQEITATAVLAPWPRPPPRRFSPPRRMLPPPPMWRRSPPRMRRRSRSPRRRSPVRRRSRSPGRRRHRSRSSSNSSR
Chain of UniProt P53805 (P53805 whole entry, looked up): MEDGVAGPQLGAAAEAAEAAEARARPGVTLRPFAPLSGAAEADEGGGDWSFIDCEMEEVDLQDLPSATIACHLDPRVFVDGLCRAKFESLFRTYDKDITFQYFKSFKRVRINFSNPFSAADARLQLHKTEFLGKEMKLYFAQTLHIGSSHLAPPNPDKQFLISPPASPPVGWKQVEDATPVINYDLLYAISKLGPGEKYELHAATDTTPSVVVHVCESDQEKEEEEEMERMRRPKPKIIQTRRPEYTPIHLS
Chain of UniProt Q9H0U4 (Q9H0U4 whole entry, looked up): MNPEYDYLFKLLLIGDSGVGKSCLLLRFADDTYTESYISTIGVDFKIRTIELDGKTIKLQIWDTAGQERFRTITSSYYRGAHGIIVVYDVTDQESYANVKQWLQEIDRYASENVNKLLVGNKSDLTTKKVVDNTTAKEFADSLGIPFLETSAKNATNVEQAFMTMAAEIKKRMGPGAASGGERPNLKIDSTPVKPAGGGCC
Chain of UniProt P23443 (P23443 whole entry, looked up): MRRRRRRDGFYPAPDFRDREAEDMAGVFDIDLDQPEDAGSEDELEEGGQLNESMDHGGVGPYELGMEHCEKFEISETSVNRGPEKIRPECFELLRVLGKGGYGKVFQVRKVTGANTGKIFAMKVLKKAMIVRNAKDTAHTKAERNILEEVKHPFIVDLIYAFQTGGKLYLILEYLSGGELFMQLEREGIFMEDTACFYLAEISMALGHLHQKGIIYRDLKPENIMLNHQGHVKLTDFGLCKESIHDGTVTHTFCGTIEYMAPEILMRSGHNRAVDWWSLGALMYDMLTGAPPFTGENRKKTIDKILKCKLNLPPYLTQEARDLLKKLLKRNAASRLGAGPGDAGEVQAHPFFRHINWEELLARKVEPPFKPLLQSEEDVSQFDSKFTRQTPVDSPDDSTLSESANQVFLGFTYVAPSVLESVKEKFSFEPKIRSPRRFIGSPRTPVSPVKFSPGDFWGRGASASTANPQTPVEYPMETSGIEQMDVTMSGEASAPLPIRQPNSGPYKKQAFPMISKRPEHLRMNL
Chain of UniProt Q9H1K0 (Q9H1K0 whole entry, looked up): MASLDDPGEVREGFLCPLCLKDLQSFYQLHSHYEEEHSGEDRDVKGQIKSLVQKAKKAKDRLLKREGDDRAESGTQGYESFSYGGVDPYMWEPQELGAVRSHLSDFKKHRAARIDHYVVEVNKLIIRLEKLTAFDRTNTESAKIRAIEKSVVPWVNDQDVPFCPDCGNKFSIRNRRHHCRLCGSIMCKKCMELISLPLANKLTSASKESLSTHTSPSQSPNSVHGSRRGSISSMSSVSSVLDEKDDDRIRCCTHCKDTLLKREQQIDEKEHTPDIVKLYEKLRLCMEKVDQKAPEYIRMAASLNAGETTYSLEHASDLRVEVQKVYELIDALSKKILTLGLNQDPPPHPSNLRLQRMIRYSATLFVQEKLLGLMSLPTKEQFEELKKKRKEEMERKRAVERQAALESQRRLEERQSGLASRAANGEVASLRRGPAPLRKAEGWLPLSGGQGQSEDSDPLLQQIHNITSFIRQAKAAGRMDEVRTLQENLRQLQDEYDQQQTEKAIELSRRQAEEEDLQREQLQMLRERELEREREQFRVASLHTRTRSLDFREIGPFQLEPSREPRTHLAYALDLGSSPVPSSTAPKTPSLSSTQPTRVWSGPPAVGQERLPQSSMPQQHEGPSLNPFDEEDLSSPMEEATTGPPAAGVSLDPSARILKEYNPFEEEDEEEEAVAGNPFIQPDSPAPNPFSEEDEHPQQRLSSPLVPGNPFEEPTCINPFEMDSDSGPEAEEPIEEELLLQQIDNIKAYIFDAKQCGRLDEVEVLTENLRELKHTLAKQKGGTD
Chain of UniProt Q9H0R6 (Q9H0R6 whole entry, looked up): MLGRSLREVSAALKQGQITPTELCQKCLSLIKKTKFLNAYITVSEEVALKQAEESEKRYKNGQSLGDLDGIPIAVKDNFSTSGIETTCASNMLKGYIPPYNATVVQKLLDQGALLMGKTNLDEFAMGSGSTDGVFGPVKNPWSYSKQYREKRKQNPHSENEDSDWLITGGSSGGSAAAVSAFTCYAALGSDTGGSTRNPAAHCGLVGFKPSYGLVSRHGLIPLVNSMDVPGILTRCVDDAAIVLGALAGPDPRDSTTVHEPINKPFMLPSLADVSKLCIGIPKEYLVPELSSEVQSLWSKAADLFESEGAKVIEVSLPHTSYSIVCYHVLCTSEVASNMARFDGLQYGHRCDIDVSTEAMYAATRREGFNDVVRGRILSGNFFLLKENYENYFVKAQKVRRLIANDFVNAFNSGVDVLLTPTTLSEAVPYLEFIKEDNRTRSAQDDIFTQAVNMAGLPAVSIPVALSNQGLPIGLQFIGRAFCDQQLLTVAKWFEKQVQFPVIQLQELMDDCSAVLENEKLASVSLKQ
Chain of UniProt O14730 (O14730 whole entry, looked up): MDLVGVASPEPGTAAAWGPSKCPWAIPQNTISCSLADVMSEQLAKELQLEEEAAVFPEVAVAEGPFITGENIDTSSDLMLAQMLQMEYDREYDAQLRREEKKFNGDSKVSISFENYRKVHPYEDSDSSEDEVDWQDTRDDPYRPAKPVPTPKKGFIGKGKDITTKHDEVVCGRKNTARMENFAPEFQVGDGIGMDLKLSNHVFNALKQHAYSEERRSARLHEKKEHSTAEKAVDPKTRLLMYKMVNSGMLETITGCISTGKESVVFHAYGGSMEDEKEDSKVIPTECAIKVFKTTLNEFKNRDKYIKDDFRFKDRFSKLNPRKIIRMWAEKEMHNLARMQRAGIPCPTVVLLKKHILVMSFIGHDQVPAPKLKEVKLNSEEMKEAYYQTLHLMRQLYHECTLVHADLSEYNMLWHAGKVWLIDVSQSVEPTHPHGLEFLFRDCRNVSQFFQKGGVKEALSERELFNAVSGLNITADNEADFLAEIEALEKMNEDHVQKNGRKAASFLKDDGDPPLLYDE
Chain of UniProt Q15404 (Q15404 whole entry, looked up): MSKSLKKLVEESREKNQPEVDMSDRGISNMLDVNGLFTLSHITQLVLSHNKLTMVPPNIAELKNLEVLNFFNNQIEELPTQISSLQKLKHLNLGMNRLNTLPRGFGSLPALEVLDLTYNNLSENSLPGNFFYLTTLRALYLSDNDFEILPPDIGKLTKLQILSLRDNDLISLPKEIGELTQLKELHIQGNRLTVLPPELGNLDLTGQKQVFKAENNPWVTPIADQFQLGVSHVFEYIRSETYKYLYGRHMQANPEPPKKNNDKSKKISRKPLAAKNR

log2 fold change, inactive:
SEC62 (UniProt Q99442) 0.046, RPL28 (UniProt P46779) -0.009, SBF1 isoform 4 (UniProt O95248) -0.052, SEC16A isoform 5 (UniProt O15027) -0.016, SEH1L isoform 1 (UniProt Q96EE3) -0.023, RDH14 (UniProt Q9HBH5) -0.049, RFC3 (UniProt P40938) 0.024, RAB1B (UniProt Q9H0U4) 0.019, RRAGA (UniProt Q7L523) -0.065, RAB3IL1 (UniProt E9PK89) 0.013, RBM42 (UniProt Q9BTD8) -0.062, RBSN (UniProt Q9H1K0) -0.014, RAC2 (UniProt P15153) -0.035, RSU1 (UniProt Q15404) -0.052, RPL37A (UniProt P61513) -0.011, QRSL1 (UniProt Q9H0R6) -0.14, RBBP8 isoform 2 (UniProt Q99708) 0.074, RASA2 (UniProt Q15283) -0.071, RIOK3 (UniProt O14730) 0.029, RMC1 (UniProt Q96DM3) -0.06, RPS6KB1 (UniProt P23443) 0.013, RCAN1 (UniProt P53805) -0.018, RNF40 (UniProt O75150) -0.039, RNPS1 (UniProt Q15287) -0.151, RAI14 isoform 2 (UniProt Q9P0K7) 0.004, SDHA (UniProt P31040) -0.006, SCCPDH (UniProt Q8NBX0) 0.083, RPS6KA1 (UniProt Q15418) -0.029, RBM22 (UniProt Q9NW64) -0.07, RPS26P11 (UniProt Q5JNZ5) -0.01, RTN4IP1 (UniProt Q8WWV3) 0.065, ROCK1 (UniProt Q13464) 0.075, RPL8 (UniProt P62917) -0.025, RPL36AL (UniProt Q969Q0) 0.061
